Screening data from PubChem BioAssay.
Most compounds without a hit are left out; they make up all but 6.5% or so of the library.
LASV entry inh: Lassa virus entry inhibition; Lassa virus pseudotype entry inhibition, cell reporter; Potency, µM (top dose mostly 37.9 µM), for the others: top-dose activity change, negative = inhibition, hits mostly inhibitors; 1.2% of 300,000 active; AID 540256; calls by dose curve; tested in HEK293 cells; also: potency is read from the fitted curve at half-maximal effect; nearly all actives have a fitted effect of over 50% in size
VACV Venus inh: inhibitors of vaccinia virus (Venus reporter); Vaccinia virus Venus reporter expression, fluorescence; Potency, µM (highest dose often 36.5 µM), inactives show top-dose activity change, negative = inhibition, usual class: inhibitors; 0.46% of 330,000 active; calls by dose curve; tested in A549 cells; also: potency is read from the fitted curve at half-maximal effect; nearly all actives have a fitted effect of over 30% in size
VACV mCherry inh: inhibitors of vaccinia virus infection (mCherry reporter signal); Vaccinia virus mCherry reporter infection, fluorescence; 0.63% of 310,000 active; Potency, µM (top dose mostly 36.5 µM), without a hit: at the highest dose activity change, negative = inhibition, usual class: inhibitors; calls by dose curve; tested in A549 cells; also: potency is read from the fitted curve at half-maximal effect; nearly all actives have a fitted effect of over 35% in size
HCMV antiviral: blocks human cytomegalovirus replication | HFF cells, HCMV-luciferase reporter, 72 h; stronger effect = lower value | activity change, negative = inhibition, % at 57.5 µM | 4.5% of 410,000 active | AID 1259415; in the data active = activity change below about -60%; inconclusive = no clear call, values can overlap the other calls; inactive = above about -39%
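Steps: HFFs plated, 16 h 37C; compounds added; HCMV-luciferase added to MOI 1 PFU/cell; 72 h 37C; OneGlo reagent, 5 min room temperature; luminescence read, normalized to controls.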
MARV entry inh: Marburg virus entry inhibition | 1.8% of 300,000 active | AID 540276 | Marburg virus pseudotyped entry inhibition, cell reporter | Potency, µM (top dose mostly 37.8 µM), for the others: top-dose activity change, negative = inhibition, most hits filed as inhibitors; calls by dose curve; tested in HEK293 cells; also: potency is read from the fitted curve at half-maximal effect
FMDV inh: blocks foot and mouth disease virus. FMDV antiviral cell-based qHTS. Potency, µM (series often up to 57.9 µM), for the others: top-dose activity change, negative = inhibition, hits mostly inhibitors. 1.2% of 410,000 active; calls by dose curve; tested in HEK293T cells; also: read-out not given here; potency is read from the fitted curve at half-maximal effect; nearly all actives have a fitted effect of over 45% in size
An asterisk follows results filed as active; i = inactive; ? = inconclusive; . = not tested or not shown; [ ] = another dose, or the depositor's remark. % is scaled to controls: 0 for no effect and ±100 for the full control effect.

SMILES	LASV entry inh	VACV Venus inh	VACV mCherry inh	HCMV antiviral	MARV entry inh	FMDV inh
CC1Cc2ccccc2N1S(=O)(=O)c1cccc(C(=O)N2CCN(c3ncccn3)CC2)c1 (stereo not given)	?	17.9%	1.58µM*	-98.1*	?	?
Cc1ccc(C(=O)Nc2ccccc2N2CCCCC2)o1	.	.	.	-61.0*	.	?
COc1ccc(OC2CCN(S(=O)(=O)c3ccc(OC)cc3)CC2)cc1	?	8.6%	5.8%	?	-29.3%[46.1 µM]	?
NC(=S)N/N=C\c1c(OCc2ccccc2Cl)ccc2ccccc12	?	?	?	-97.5*	?	?
Cc1c(Cl)ccc2sc(N3CCN(C(=O)CCS(=O)(=O)c4ccc(F)cc4)CC3)nc12	?	?	-23.3%	-70.2*	.	11.2µM*
COc1ccc(OC)c(S(=O)(=O)Nc2cccc3ccc(O)cc23)c1	28.0%	-16.5%	-15.1%	-62.3*	12.1%	11.2%
S=C(NCc1ccccc1)N1CCCCC1	.	-5.8%	i	42.5	.	10.4%
O=C(Nc1ccccc1C(=O)OCc1cc(=O)n2c3c(sc2n1)CCCC3)c1ccccc1	-2.9%[46.1 µM]	-11.1%	i	-83.2*	.	-25.2%
CN(C)c1ccc(CC2CCc3ccccc32)cc1 (stereo not given)	.	-22.6%	-9.3%	.	.	.
COC(=O)/C=C1\S/C(=N/NC(=O)c2ccccc2)NC1=O	-2.5%	.	.	-14.9	3.0%	-7.6%
O=C1C(Cl)=C(NCCN2CCOCC2)C(=O)c2ncccc21	.	.	.	.	.	15.8µM*
CCN(CC)CCN(Cc1cc2cc(C)ccc2[nH]c1=O)C(=S)Nc1ccccc1	-8.8%[46.1 µM]	-4.0%	-4.5%	-68.6*	?	-13.7%
Cc1cc(C)nc(NC(=O)c2ccc(C)o2)n1	.	.	.	-98.2*	.	-28.8%
COc1ccc(/C=N/NC(=O)COc2ccccc2-c2ccccc2)cc1	?	3.55µM*	?	-68.4*	?	?
C[C@@H]1COc2cc(N3CCCC3)ccc2S(=O)(=O)N1	7.0%[46.1 µM]	.	.	31.5	.	.
COc1ccc(C(=O)c2sc(NC(C)C)nc2N)cc1OC	9.5%	11.2µM*	.	?	-7.6%	4.3%
Cc1ncc2c(c1CNC(=O)c1ccc3c(c1)OCO3)CCN(C(=O)c1ccoc1)C2	.	1.6%	-9.6%	.	.	3.3%
CCCSc1ccc2nc(-c3ccccc3)cn2c1	2.24µM*	-14.5%	-21.3%	-63.8*	?	2.24µM*
COc1ccc(N2CCN(C(c3ccccc3)c3nnc(-c4ccccc4Cl)o3)CC2)cc1 (stereo not given)	?	-8.2%	-11.3%	9.0	.	0.0%
O=C(/C=C/c1ccccc1[N+](=O)[O-])N1CCCCC1	1.6%	.	.	31.2	4.3%	-14.2%
CCC[C@H]1[C@@H](NS(=O)(=O)c2ccc([N+](=O)[O-])cc2)CC[C@@]23CCCN2C(=O)CCC[C@@H]13	.	.	.	-6.7	.	.
CCOC(=O)c1c2c(n(Cc3ccccc3)c1C)C(=O)C(=O)c1ccccc1-2	?	4.47µM*	?	0.0	5.62µM*	20µM*
Cc1ccc(-n2nc(C)c(NC(=O)CCl)c2C)cc1C	11.2µM*	?	?	-102.9*	?	-19.0%
C(=Nc1cccnc1)c1ccc2ccccc2n1	.	-4.1%	22.9%	.	.	.
O=C(CCCN1C(=O)/C(=C\c2cccs2)SC1=S)NNC(=O)c1ccncc1	?	1.6%	-1.2%	-60.7*	-26.5%[46.1 µM]	11.1%
SMILES	LASV entry inh	VACV Venus inh	VACV mCherry inh	HCMV antiviral	MARV entry inh	FMDV inh
CCOc1[nH]c(/N=C/c2ccc(OC)cc2)c(C#N)c1C#N	.	102.4%	-11.6%	.	.	.
C=CCn1c(-c2ccc(Cl)cc2)cnc1SC(C)C(=O)NC(N)=O (stereo not given)	-4.8%	-11.3%	-3.3%	-73.8*	-8.3%[46.1 µM]	?
COCCN1C(=O)NC(c2cccc(F)c2)C(C(C)=O)=C1C (stereo not given)	.	.	.	.	-6.0%[14.2 µM]	.
C=C(C)CCN1C(=O)NC(c2ccccc2)C(C(C)=O)=C1C (stereo not given)	?	.	.	.	7.2%[14.2 µM]	.
Cc1nc2ccccn2c1C(=O)CSc1ccccc1Cl	-15.1%	?	.	-65.7*	?	25.1µM*
O=C(c1ccc(OC2CCN(CCc3ccccc3)CC2)cc1)N1CCCC(CCCO)C1 (stereo not given)	.	.	.	-14.5	.	-16.5%
COc1ccc(NC(=O)C2CC23CCN(Cc2cccc4ncccc24)CC3)cc1Cl (stereo not given)	.	-14.3%	-18.0%	.	.	-18.3%
COC(=O)c1ccc(CN2C(=O)[C@]3(OCCC=C[C@@H]3C)c3ccccc32)cc1	.	.	.	.	13.3%[14.2 µM]	.
C/C(=N\NC(=O)c1cc(-c2cccnc2)nc2ccccc12)c1ccccc1O	?	?	?	-101.9*	10µM*	30.1%
CC1(C)C(=O)C=C[C@@]2(C)C1=C(O)C(=O)[C@@]1(C)C2CC[C@@]2(C)C(c3ccoc3)C[C@H]3O[C@@]321 (stereo not given in full)	.	?	?	.	.	10µM*
CN(C(=O)COC(=O)c1ccccc1SCC(=O)N1CCCC1)c1ccccc1	-7.5%	-12.4%	-1.7%	-6.9	?	-17.5%
CO/N=C/c1ccc(N2CCN(C(=O)c3ccc(Cl)cc3Cl)CC2)c([N+](=O)[O-])c1	?	.	.	-97.8*	?	12.6µM*
O=C1c2ccccc2-c2n[nH]c(=O)c3ccc(N4CCCCC4)c1c23	-27.0%	?	?	-61.6*	-25.9%[46.1 µM]	?
Cc1ccc(-c2[nH]ncc2CNCc2ccccc2)cc1	.	-22.4%	-25.6%	.	.	.
CCCCn1c(CCl)nc2cc(S(=O)(=O)N3CCOCC3)ccc21	0.5%	-14.7%	-19.9%	-22.9	-21.7%	31.6µM*
C/C(=N\NC(=O)c1cc(Br)ccc1O)c1ccccn1	1.9%[46.1 µM]	-5.9%	?	39.1	8.7%[46.1 µM]	-28.8%
CCSc1nc(-c2ccccc2)nc(C(Cl)Cl)n1	.	10µM*	?	-82.4*	.	-17.1%
C[C@@H]1CN([C@H](C)CO)C(=O)CCCn2nncc2CO[C@H]1CN(C)S(=O)(=O)c1cccc(C#N)c1	.	5.01µM*	?	-9.1	.	-5.5%
CN1CCN(C(c2ccc(C(F)(F)F)cc2)c2ccc3cccnc3c2O)CC1 (stereo not given)	7.94µM*	-18.3%	?	-96.7*	?	-28.2%
CCOC(=O)c1c(C)[nH]c(CCC(=O)Nc2ccccc2OCC)c1C	-2.1%[46.1 µM]	-2.3%	-0.2%	?	.	-21.3%
COc1ccccc1C1CN(CCNC(=O)c2ccccc2Cl)Cc2ccccc2O1 (stereo not given)	.	-15.5%	i	.	.	8.2%
